# PubChem BioAssay (NCATS)
# Results filed as inconclusive are left out. Activity calls are given as the source filed them. Unless noted, calls follow the shape of the dose curve; as a rule, active = well fitted cell-killing curve with a large enough effect; inconclusive = small, poorly fitted or top-dose-only effect, or effect the other way; inactive = no such curve, though single readings can be large or run the other way.
# Experiments:
# [1] = qHTS drug screen for cell cycle checkpoint inhibitors in PARPi-resistant BRCA-mutant ovarian cancer cell lines. (AID 1963452; calls by dose curve; also: potency is read from the fitted curve at half-maximal effect); details: PEO1/OlaR viability, CellTiter-Glo luminescence, 96 h; for Z-AUC: stronger effect = lower value
# Method in brief: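 PEO1, PEO4 and PEO1/OlaR ovarian cancer cells, 600 per well, exposed 96 h at 37C to a dilution series. Viability read by CellTiter-Glo luminescence, normalized to DMSO and empty wells; activity summarized as Z-AUC.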
# [2] = Quantitative High-Throughput drug screen in 47 multiple myeloma cell lines against the NCATS MIPE library collection: L363_DSMZ cell viability assay (AID 1918984); details: L363 myeloma viability, CellTiter-Glo ATP luminescence, 48 h; series mostly up to 45.8 µM; also: nearly all actives have a fitted effect of over 40% in size; also: potency is read from the fitted curve at half-maximal effect
# Method in brief: (§1)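 Inhibition of viability over 48 h was scored by ATP content (CellTiter-Glo) in 500-cell wells. Zero and full viability were defined by media-only and DMSO-only wells.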
# [3] = Quantitative High-Throughput drug screen in 47 multiple myeloma cell lines against the NCATS MIPE library collection: OCIMY5_PLB cell viability assay (AID 1918988); details: OCI-MY5 myeloma viability, ATP luminescence, 48 h; series mostly up to 45.8 µM; also: potency is read from the fitted curve at half-maximal effect; nearly all actives have a fitted effect of over 65% in size
# Method in brief: as §1
# [4] = Quantitative High-Throughput drug screen in 47 multiple myeloma cell lines against the NCATS MIPE library collection: OPM1_PLB cell viability assay (AID 1918989); details: CellTiter-Glo, 48 h; series mostly up to 45.8 µM; also: nearly all actives have a fitted effect of over 40% in size; also: potency is read from the fitted curve at half-maximal effect
# Method in brief: as §1
# [5] = Quantitative High-Throughput drug screen in 47 multiple myeloma cell lines against the NCATS MIPE library collection: SKMM1_PLB cell viability assay (AID 1919863); details: SKMM1 myeloma viability, CellTiter-Glo ATP, 48 h; viability: stronger effect = lower value; also: nearly all actives have a fitted effect of over 35% in size; also: potency is read from the fitted curve at half-maximal effect
# Method in brief: as §1
# [6] = Quantitative High-Throughput drug screen in 47 multiple myeloma cell lines against the NCATS MIPE library collection: U266_ATCC cell viability assay (AID 1919864); details: U266 myeloma viability, CellTiter-Glo ATP luminescence, 48 h; series mostly up to 45.8 µM; also: nearly all actives have a fitted effect of over 35% in size; also: potency is read from the fitted curve at half-maximal effect
# Method in brief: as §1
# [7] = Quantitative High-Throughput drug screen in 47 multiple myeloma cell lines against the NCATS MIPE library collection: VP6_DJ cell viability assay (AID 1919867); details: ATP luminescence, 48 h; series mostly up to 45.8 µM; also: nearly all actives have a fitted effect of over 40% in size; also: potency is read from the fitted curve at half-maximal effect
# Method in brief: as §1
# [8] = Quantitative High-Throughput drug screen in 47 multiple myeloma cell lines against the NCATS MIPE library collection: RPMI8226_ATCC cell viability assay (AID 1919871); details: RPMI8226 myeloma viability, CellTiter-Glo ATP luminescence, 48 h; series mostly up to 45.8 µM; also: nearly all actives have a fitted effect of over 30% in size; also: potency is read from the fitted curve at half-maximal effect
# Method in brief: as §1
# [9] = Quantitative High-Throughput drug screen in 47 multiple myeloma cell lines against the NCATS MIPE library collection: OPM2_DSMZ cell viability assay (AID 1919872); details: OPM2 myeloma viability, CellTiter-Glo ATP luminescence, 48 h; series mostly up to 45.8 µM; also: nearly all actives have a fitted effect of over 30% in size; also: potency is read from the fitted curve at half-maximal effect
# Method in brief: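 Luminescent ATP measurement with CellTiter-Glo gives viability, scaled between DMSO-only wells (100%) and media-only wells (0%). Cells, 500 per well, faced library compounds for 48 hours at 37C.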
# [10] = Quantitative High-Throughput drug screen in 47 multiple myeloma cell lines against the NCATS MIPE library collection: KMS28BM_JCRB cell viability assay (AID 1919874); details: CellTiter-Glo ATP, 48 h; series mostly up to 45.8 µM; also: nearly all actives have a fitted effect of over 35% in size; also: potency is read from the fitted curve at half-maximal effect
# Method in brief: as §1
# [11] = Quantitative High-Throughput drug screen in 47 multiple myeloma cell lines against the NCATS MIPE library collection: OCIMY7_PLB cell viability assay (AID 1918987); details: OCI-MY7 myeloma viability, CellTiter-Glo ATP, 48 h; series mostly up to 45.8 µM; also: nearly all actives have a fitted effect of over 65% in size; also: potency is read from the fitted curve at half-maximal effect
# Method in brief: as §1
# [12] = Quantitative High-Throughput drug screen in 47 multiple myeloma cell lines against the NCATS MIPE library collection: XG6_PLB cell viability assay (AID 1919865); details: XG6 myeloma viability, CellTiter-Glo ATP luminescence, 48 h; series mostly up to 45.8 µM; also: nearly all actives have a fitted effect of over 40% in size; also: potency is read from the fitted curve at half-maximal effect
# Method in brief: as §1
# [13] = Quantitative High-Throughput drug screen in 47 multiple myeloma cell lines against the NCATS MIPE library collection: XG1_PLB cell viability assay (AID 1919866); details: CellTiter-Glo ATP, 48 h; series mostly up to 45.8 µM; also: nearly all actives have a fitted effect of over 35% in size; also: potency is read from the fitted curve at half-maximal effect
# Method in brief: as §1
# [14] = Quantitative High-Throughput drug screen in 47 multiple myeloma cell lines against the NCATS MIPE library collection: UTMC2_PLB cell viability assay (AID 1919868); details: CellTiter-Glo ATP luminescence, 48 h; viability (% of DMSO control): at 45.8 µM (top of the series) unless noted; also: nearly all actives have a fitted effect of over 55% in size; also: potency is read from the fitted curve at half-maximal effect
# Method in brief: as §1
# [15] = Quantitative High-Throughput drug screen in 47 multiple myeloma cell lines against the NCATS MIPE library collection: PE2_PLB cell viability assay (AID 1919869); details: PE2_PLB myeloma cells viability, ATP luminescence, 48 h; series mostly up to 45.8 µM; also: nearly all actives have a fitted effect of over 35% in size; also: potency is read from the fitted curve at half-maximal effect
# Method in brief: as §1
# [16] = Quantitative High-Throughput drug screen in 47 multiple myeloma cell lines against the NCATS MIPE library collection: PCM6_Riken cell viability assay (AID 1919870); details: CellTiter-Glo ATP, 48 h; series mostly up to 45.8 µM; also: nearly all actives have a fitted effect of over 30% in size; also: potency is read from the fitted curve at half-maximal effect
# Method in brief: as §1
# [17] = Quantitative High-Throughput drug screen in 47 multiple myeloma cell lines against the NCATS MIPE library collection: KMS11_JCRBsus cell viability assay (AID 1919873); details: KMS11 myeloma viability, CellTiter-Glo ATP luminescence, 48 h; series mostly up to 45.8 µM; also: nearly all actives have a fitted effect of over 50% in size; also: potency is read from the fitted curve at half-maximal effect
# Method in brief: as §1
# [18] = Quantitative High-Throughput drug screen in 47 multiple myeloma cell lines against the NCATS MIPE library collection: KMS34_JCRB cell viability assay (AID 1918985); details: KMS34 myeloma viability, CellTiter-Glo ATP luminescence, 48 h; series mostly up to 45.8 µM; also: nearly all actives have a fitted effect of over 40% in size; also: potency is read from the fitted curve at half-maximal effect
# Method in brief: as §1
# [19] = qHTS for identification of novel therapeutic agents for treatment of microphthalmiaassociated transcription factor (MiT) renal cell carcinoma (RCC) (AID 1963991); details: CellTiter-Glo, 48 h, stronger effect = lower value
# Method in brief: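 Viability of three TFE3-fusion renal carcinoma lines measured by CellTiter-Glo after 48 h treatment with each of 1912 compounds at 11 concentrations. Responses scaled between DMSO (100%) and empty wells (0%) before curve fitting.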
# [20] = measured here: PEO1 parental Z-AUC
# [21] = TFE3-RCC UOK109 viability, measured here: UOK109 Z-AUC
# [22] = TFE3-RCC viability, measured here: UOK124 Z-AUC
# [23] = TFE3-RCC viability, measured here: UOK145 Z-AUC
structure (smiles),measurement,setting,value
CC(C)[C@H](C(=O)Nc1ccc(C(=O)NO)cc1)c1ccccc1,Potency,[1],1.38 µM (active)
Cc1coc2c1C(=O)C(=O)c1c-2ccc2c1CCCC2(C)C,Potency,[2],0.0418 µM (active)
same,Potency,[3],14.8 µM (active)
same,Potency,[4],20.9 µM (active)
same,Potency,[5],18.7 µM (active)
same,Potency,[6],inactive
same,Potency,[7],20.9 µM (active)
same,Potency,[8],2.09 µM (active)
same,Potency,[9],16.6 µM (active)
same,Potency,[10],inactive
same,Z-AUC,[1],1.2 (inactive)
same,Z-AUC,[1]; [20],0.989
same,Z-AUC,[1]; measured here: PEO4 Z-AUC,0.949
COc1ccc(C=Cc2cc(OC)c(OC)c(OC)c2)cc1O,Potency,[2],inactive
same,Potency,[11],inactive
same,Potency,[4],inactive
same,viability,[5],34.9% (inactive)
same,Potency,[6],inactive
same,Potency,[12],inactive
same,Potency,[13],inactive
same,Potency,[7],inactive
same,Potency,[14],inactive
same,Potency,[15],inactive
same,Potency,[16],inactive
same,Potency,[9],inactive
same,Potency,[17],inactive
same,Potency,[10],inactive
CCN1CCN(Cc2ccc(-c3cc4c(N[C@H](C)c5ccccc5)ncnc4[nH]3)cc2)CC1,Potency,[2],0.0235 µM (active)
same,Potency,[11],inactive
same,Potency,[4],0.372 µM (active)
same,Potency,[6],0.166 µM (active)
same,Potency,[14],0.662 µM (active)
same,Potency,[16],1.66 µM (active)
same,Potency,[17],3.72 µM (active)
same,Potency,[10],2.96 µM (active)
same,Z-AUC,[1],-1.03 (inactive)
same,Z-AUC,[1]; [20],0.0439
same,Z-AUC,[1]; measured here: PEO4 Z-AUC,-0.489
CCc1cc2c(cc1N1CCC(N3CCOCC3)CC1)C(C)(C)c1[nH]c3cc(C#N)ccc3c1C2=O,Potency,[11],1.48 µM (active)
same,Z-AUC,[1],0.0393 (inactive)
same,Z-AUC,[1]; [20],-0.229
same,Z-AUC,[1]; measured here: PEO4 Z-AUC,-0.554
COc1cc2c(Nc3ccc(NC(=O)c4ccccc4)cc3)ncnc2cc1OCCCN1CCOCC1,Potency,[2],inactive
same,Potency,[3],18.7 µM (active)
same,Potency,[4],20.9 µM (active)
same,Potency,[6],23.5 µM (active)
same,Potency,[12],14.8 µM (active)
same,Potency,[13],20.9 µM (active)
same,Potency,[7],14.8 µM (active)
same,Potency,[16],16.6 µM (active)
same,Potency,[8],23.5 µM (active)
same,Potency,[17],10.5 µM (active)
same,Z-AUC,[1],0.665 (inactive)
same,Z-AUC,[1]; [20],0.378
same,Z-AUC,[1]; measured here: PEO4 Z-AUC,-0.00174
Nc1cccc(-c2cc3c(Oc4cccc(O)c4)ncnc3[nH]2)c1,Potency,[2],inactive
same,Potency,[18],18.7 µM (active)
same,Potency,[3],23.5 µM (active)
same,Potency,[4],20.9 µM (active)
same,Potency,[12],2.09 µM (active)
same,Potency,[16],16.6 µM (active)
same,Potency,[17],7.43 µM (active)
same,Potency,[10],20.9 µM (active)
same,Z-AUC,[1],-0.838 (inactive)
same,Z-AUC,[1]; [20],-0.58
same,Z-AUC,[1]; measured here: PEO4 Z-AUC,-0.859
O=C(c1cncc(Br)c1)N1CCC(N2CCCC2)CC1,Potency,[2],inactive
same,Potency,[11],inactive
same,Potency,[6],inactive
same,Potency,[12],inactive
same,Potency,[13],inactive
same,Potency,[7],inactive
same,Potency,[16],inactive
same,Potency,[9],inactive
same,Potency,[17],inactive
same,Potency,[10],inactive
same,Z-AUC,[1],-0.226 (inactive)
same,Z-AUC,[1]; [20],-0.235
same,Z-AUC,[1]; measured here: PEO4 Z-AUC,0.232
same,z-score,[19]; [21],0.796
same,z-score,[19]; [22],0.785
same,z-score,[19]; [23],0.752
NC(=O)c1cccc2cn(-c3ccc([C@@H]4CCCNC4)cc3)nc12,Potency,[4],inactive
same,Potency,[6],inactive
same,Potency,[7],18.7 µM (active)
same,Potency,[14],inactive
same,Potency,[16],inactive
same,Potency,[8],inactive
same,Potency,[9],inactive
same,Potency,[17],inactive
same,Potency,[10],inactive
same,Z-AUC,[1],0.523 (inactive)
same,Z-AUC,[1]; [20],-0.0942
same,Z-AUC,[1]; measured here: PEO4 Z-AUC,0.435
CC1(C)O[C@@H]2C[C@@H]3[C@H]4C[C@@H](F)C5=CC(=O)C=C[C@]5(C)[C@@]4(F)[C@@H](O)C[C@]3(C)[C@]2(C(=O)CO)O1,Potency,[2],0.0372 µM (active)
same,Potency,[18],inactive
same,Potency,[4],0.0187 µM (active)
same,Potency,[12],inactive
same,Potency,[13],inactive
same,Potency,[7],inactive
same,Potency,[15],1.18 µM (active)
same,Potency,[8],0.0083 µM (active)
same,Potency,[17],0.0042 µM (active)
CC(=O)SC[C@@H](C)C(=O)N1CCC[C@H]1C(=O)N[C@@H](Cc1ccccc1)C(=O)O,Potency,[11],inactive
same,Potency,[4],inactive
same,viability,[5],151% (inactive)
same,Potency,[15],inactive
same,Potency,[16],inactive
same,Potency,[8],inactive
same,Potency,[17],inactive
same,Potency,[10],inactive
same,Z-AUC,[1],0.0192 (inactive)
same,Z-AUC,[1]; [20],-0.242
same,Z-AUC,[1]; measured here: PEO4 Z-AUC,-0.303
C[C@]12CC[C@H](O)CC1=CCC1C2CC[C@]2(C)C(n3cnc4ccccc43)=CCC12 (some centres undefined),Potency,[2],inactive
same,Potency,[4],inactive
same,viability,[5],80.8% (inactive)
same,Potency,[6],inactive
same,Potency,[12],14.8 µM (active)
same,Potency,[13],inactive
same,Potency,[15],inactive
same,Potency,[16],inactive
same,Potency,[17],inactive
same,Potency,[10],inactive
same,Z-AUC,[1],0.586 (inactive)
same,Z-AUC,[1]; [20],1.13
same,Z-AUC,[1]; measured here: PEO4 Z-AUC,0.642
same,z-score,[19]; [21],0.298
same,z-score,[19]; [22],0.603
same,z-score,[19]; [23],-0.0216
Cn1cc(-c2ccncc2)c(-c2ccc(OCc3ccc4ccccc4n3)cc2)n1,Potency,[2],2.64 µM (active)
same,Potency,[11],10.5 µM (active)
same,Potency,[3],16.6 µM (active)
same,Potency,[4],10.5 µM (active)
same,Potency,[6],18.7 µM (active)
same,Potency,[12],5.9 µM (active)
same,Potency,[7],5.26 µM (active)
same,Potency,[15],5.9 µM (active)
same,Potency,[8],6.62 µM (active)
same,Potency,[17],8.33 µM (active)
same,Z-AUC,[1],0.205 (inactive)
same,Z-AUC,[1]; [20],-0.209
same,Z-AUC,[1]; measured here: PEO4 Z-AUC,0.0189
COc1ccc(-n2nc(C(N)=O)c3c2C(=O)N(c2ccc(N4CCCCC4=O)cc2)CC3)cc1,Potency,[2],inactive
same,Potency,[18],inactive
same,Potency,[11],inactive
same,Potency,[4],inactive
same,Potency,[12],inactive
same,Potency,[13],inactive
same,Potency,[14],inactive
same,Potency,[15],inactive
same,Potency,[16],inactive
same,Potency,[8],inactive
same,Potency,[9],inactive
same,Potency,[17],inactive
same,Potency,[10],inactive
same,Z-AUC,[1],1.05 (inactive)
same,Z-AUC,[1]; [20],0.968
same,Z-AUC,[1]; measured here: PEO4 Z-AUC,0.601
